# Assay results taken from paper PMC7862700, “An all-to-all approach to the identification of sequence-specific readers for epigenetic DNA modifications on cytosine”.
# Columns and labels:
# Experiment in all cases: DAPPL (digital affinity profiling via proximity ligation, sequencing); 10 mM Tris-HCl pH 7.5, 50 mM NaCl, 1 mM DTT, 4% glycerol, room temperature, 30 min; GST-TFs on glutathione beads, 16-mer random dsDNA library, 0.1% formaldehyde crosslink after washing; high values mean tight binding
# FLI1 = target: T1, FLI1 (Homo sapiens, UniProt Q01543 1-452); settings: protein: recombinant; tags: N-terminal GST; dsDNA, one strand shown
# T1 sequence: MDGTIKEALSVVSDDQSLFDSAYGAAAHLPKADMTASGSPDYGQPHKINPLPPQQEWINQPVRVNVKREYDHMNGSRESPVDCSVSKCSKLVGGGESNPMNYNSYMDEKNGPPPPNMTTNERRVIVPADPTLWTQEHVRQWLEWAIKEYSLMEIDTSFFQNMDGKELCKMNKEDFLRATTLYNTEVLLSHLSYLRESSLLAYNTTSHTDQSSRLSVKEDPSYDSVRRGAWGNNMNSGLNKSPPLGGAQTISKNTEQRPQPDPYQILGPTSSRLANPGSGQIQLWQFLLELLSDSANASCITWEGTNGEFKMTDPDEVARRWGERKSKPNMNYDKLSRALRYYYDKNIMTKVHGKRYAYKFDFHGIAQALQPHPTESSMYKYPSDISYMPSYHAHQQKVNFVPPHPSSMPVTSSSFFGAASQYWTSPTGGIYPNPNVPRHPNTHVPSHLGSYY
# Summary of the method: (§1)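 In yeast, human transcription factors were expressed with a GST fusion, then pulled down on glutathione beads and given DNA barcodes. Pooled with a tag-only sample, they were exposed to 200 nmole of a 16-mer random double-stranded DNA library (Tris/NaCl/DTT/glycerol buffer, room temperature, 30 min), washed, crosslinked with 0.1% formaldehyde, proximity-ligated using BsaI/T4 ligase for 1 h at 37 °C, PCR-amplified and read on an Illumina NextSeq500. Each hexamer's frequency of reads for a factor, divided by the matching frequency for the tag-only sample, gives the binding signal.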
# ELK1 = target: T2, ELK1 (Homo sapiens, UniProt P19419 1-428); settings: protein: recombinant; tags: N-terminal GST; dsDNA, one strand shown
# T2 sequence: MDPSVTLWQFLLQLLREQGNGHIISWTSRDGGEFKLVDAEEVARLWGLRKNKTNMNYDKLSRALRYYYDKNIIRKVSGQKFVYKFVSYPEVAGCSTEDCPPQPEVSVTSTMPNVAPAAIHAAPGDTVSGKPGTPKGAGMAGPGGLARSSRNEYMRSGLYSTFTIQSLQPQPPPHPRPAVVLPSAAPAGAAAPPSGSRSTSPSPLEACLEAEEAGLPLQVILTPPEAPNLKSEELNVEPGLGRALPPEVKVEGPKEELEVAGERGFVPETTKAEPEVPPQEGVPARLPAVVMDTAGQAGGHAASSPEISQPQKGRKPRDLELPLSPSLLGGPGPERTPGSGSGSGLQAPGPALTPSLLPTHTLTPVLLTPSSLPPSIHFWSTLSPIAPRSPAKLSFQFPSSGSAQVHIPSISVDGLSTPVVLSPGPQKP
# Summary of the method: as §1
# GABPA = target: T3, GABPA (Homo sapiens, UniProt Q06546 1-454); settings: protein: recombinant; tags: N-terminal GST; dsDNA, one strand shown
# T3 sequence: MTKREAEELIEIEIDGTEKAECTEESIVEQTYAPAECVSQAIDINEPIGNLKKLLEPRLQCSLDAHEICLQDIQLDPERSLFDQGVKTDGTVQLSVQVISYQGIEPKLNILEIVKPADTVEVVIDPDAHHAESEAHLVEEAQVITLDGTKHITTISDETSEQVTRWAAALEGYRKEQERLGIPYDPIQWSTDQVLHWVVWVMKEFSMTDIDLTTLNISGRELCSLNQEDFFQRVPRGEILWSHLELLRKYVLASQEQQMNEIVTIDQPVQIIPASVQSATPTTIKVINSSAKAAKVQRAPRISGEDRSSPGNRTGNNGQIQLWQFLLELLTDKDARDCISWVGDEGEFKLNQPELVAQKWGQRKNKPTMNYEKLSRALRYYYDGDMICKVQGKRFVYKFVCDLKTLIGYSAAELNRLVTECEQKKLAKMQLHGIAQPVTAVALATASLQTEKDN
# Summary of the method: as §1
# ERG = target: T4, ERG (Homo sapiens, UniProt P11308 1-479); settings: protein: recombinant; tags: N-terminal GST; dsDNA, one strand shown
# T4 sequence: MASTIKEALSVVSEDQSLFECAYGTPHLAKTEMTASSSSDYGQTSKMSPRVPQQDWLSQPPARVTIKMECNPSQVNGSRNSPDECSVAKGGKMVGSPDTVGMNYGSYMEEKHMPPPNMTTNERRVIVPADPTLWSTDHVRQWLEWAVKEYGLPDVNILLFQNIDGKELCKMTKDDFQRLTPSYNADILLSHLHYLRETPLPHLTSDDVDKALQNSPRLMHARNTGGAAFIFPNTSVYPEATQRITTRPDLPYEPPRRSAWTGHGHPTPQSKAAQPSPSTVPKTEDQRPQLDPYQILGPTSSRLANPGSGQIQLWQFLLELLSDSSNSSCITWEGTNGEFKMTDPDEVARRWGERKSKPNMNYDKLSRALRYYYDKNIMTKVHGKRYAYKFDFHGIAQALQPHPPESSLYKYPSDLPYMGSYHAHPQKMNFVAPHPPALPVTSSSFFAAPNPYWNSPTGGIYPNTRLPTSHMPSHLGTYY
# Summary of the method: as §1
# ELF1 = ELF1 (Homo sapiens, UniProt P32519 1-619); settings: protein: recombinant; tags: N-terminal GST; dsDNA, one strand shown
# ELF1, sequence (P32519 whole entry): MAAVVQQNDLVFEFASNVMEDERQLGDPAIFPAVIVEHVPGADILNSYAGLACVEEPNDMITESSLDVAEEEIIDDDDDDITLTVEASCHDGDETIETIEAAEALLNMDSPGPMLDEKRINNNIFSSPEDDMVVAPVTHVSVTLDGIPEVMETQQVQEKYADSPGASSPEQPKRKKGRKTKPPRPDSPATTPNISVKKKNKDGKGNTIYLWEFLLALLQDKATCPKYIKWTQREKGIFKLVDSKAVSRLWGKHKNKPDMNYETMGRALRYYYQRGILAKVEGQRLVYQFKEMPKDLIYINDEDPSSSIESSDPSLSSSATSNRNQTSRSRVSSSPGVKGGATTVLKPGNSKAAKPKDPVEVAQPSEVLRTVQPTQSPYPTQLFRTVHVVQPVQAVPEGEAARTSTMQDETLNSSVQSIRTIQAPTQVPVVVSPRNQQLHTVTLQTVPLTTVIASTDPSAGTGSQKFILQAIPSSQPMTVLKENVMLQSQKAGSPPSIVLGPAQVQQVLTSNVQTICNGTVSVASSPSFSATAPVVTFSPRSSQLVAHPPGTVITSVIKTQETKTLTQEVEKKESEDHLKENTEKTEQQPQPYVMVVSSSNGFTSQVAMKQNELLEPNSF
# Summary of the method: as §1
# EHF = target: T5, EHF (Homo sapiens, UniProt Q9NZC4 1-300); settings: protein: recombinant; tags: N-terminal GST; dsDNA, one strand shown
# T5 sequence: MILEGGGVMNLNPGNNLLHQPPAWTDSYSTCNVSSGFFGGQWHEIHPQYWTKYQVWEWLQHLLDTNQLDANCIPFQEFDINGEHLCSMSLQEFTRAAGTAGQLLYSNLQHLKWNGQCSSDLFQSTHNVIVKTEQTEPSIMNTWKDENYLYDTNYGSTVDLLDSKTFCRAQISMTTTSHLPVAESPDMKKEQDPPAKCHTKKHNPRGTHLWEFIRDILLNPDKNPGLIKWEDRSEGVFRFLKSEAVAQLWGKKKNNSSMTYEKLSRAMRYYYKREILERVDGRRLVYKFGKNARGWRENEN
# Summary of the method: as §1
# SPI1 = SPI1 (Homo sapiens, UniProt P17947 1-270); settings: protein: recombinant; tags: N-terminal GST; dsDNA, one strand shown
# Summary of the method: as §1
# SPIB = SPIB (Homo sapiens, UniProt Q01892 1-262); settings: protein: recombinant; tags: N-terminal GST; dsDNA, one strand shown
# SPIB, sequence (Q01892 whole entry): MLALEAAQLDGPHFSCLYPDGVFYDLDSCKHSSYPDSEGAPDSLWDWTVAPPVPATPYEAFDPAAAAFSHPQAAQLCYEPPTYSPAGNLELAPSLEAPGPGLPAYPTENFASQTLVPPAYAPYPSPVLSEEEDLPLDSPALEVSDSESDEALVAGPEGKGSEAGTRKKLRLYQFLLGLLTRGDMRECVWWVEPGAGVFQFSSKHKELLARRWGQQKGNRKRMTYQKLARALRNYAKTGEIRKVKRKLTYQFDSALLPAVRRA
# Summary of the method: as §1
# ELK3 = target: T6, ELK3 (Homo sapiens, UniProt P41970 1-407); settings: protein: recombinant; tags: N-terminal GST; dsDNA, one strand shown
# T6 sequence: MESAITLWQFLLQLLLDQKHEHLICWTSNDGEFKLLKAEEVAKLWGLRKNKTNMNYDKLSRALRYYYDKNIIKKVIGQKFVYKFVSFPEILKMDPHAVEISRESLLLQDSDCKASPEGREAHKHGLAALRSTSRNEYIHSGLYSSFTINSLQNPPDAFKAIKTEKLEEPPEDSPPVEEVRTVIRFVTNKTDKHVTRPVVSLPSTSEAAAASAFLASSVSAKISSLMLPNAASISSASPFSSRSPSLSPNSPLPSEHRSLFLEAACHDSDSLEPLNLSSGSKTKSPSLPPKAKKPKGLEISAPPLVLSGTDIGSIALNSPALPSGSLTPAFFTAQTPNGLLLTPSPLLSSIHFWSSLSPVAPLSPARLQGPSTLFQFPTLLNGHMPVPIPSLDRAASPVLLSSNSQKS
# Summary of the method: as §1
# FEV = target: T7, FEV (Homo sapiens, UniProt Q99581 1-238); settings: protein: recombinant; tags: N-terminal GST; dsDNA, one strand shown
# T7 sequence: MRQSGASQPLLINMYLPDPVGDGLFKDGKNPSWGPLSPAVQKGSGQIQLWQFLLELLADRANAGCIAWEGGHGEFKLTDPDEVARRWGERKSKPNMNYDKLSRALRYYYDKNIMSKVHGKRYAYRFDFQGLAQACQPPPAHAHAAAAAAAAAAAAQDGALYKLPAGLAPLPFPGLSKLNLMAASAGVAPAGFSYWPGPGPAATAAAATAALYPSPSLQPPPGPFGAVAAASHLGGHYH
# Summary of the method: as §1
# ETV5 = ETV5 (Homo sapiens, UniProt P41161 1-510); settings: protein: recombinant; tags: N-terminal GST; dsDNA, one strand shown
# ETV5, sequence (P41161 whole entry): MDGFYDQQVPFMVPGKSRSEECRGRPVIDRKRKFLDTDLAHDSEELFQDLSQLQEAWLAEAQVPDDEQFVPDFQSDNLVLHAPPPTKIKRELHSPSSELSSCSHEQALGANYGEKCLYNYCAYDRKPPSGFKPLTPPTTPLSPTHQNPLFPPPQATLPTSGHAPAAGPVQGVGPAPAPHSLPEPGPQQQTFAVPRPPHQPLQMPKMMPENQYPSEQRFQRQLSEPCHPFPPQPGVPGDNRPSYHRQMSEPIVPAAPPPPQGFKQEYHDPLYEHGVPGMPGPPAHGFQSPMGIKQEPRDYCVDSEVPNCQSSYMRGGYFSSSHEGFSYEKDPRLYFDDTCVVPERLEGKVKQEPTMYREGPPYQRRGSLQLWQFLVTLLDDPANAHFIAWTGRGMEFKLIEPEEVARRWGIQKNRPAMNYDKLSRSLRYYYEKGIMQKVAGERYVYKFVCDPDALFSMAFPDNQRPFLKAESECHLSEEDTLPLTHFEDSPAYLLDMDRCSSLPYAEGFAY
# Summary of the method: as §1
# HSF1 = HSF1 (Homo sapiens, UniProt Q00613 1-529); settings: protein: recombinant; tags: N-terminal GST; chain copies: 3; dsDNA, one strand shown
# HSF1, sequence (Q00613 whole entry): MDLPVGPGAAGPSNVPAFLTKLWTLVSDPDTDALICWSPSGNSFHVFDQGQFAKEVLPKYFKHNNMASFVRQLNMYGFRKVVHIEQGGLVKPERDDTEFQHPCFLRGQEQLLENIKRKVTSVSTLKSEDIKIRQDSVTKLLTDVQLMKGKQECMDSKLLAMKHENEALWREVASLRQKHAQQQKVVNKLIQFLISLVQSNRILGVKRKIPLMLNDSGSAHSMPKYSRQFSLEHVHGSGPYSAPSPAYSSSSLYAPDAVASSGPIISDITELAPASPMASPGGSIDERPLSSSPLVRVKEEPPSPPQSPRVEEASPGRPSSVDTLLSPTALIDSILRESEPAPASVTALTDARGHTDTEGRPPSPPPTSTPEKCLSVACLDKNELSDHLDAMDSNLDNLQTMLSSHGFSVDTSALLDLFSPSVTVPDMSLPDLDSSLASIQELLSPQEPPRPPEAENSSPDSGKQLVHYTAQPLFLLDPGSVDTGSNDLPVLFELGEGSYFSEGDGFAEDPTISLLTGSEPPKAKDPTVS
# Summary of the method: as §1
# SPIC = target: T8, SPIC (Homo sapiens, UniProt Q8N5J4 1-248); settings: protein: recombinant; tags: N-terminal GST; dsDNA, one strand shown
# T8 sequence: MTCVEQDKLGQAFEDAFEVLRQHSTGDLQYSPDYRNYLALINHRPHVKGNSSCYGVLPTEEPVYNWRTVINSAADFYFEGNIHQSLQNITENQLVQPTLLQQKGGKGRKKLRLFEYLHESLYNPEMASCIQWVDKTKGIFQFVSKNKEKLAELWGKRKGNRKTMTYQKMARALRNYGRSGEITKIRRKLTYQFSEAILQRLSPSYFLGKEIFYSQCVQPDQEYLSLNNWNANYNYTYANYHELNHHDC
# Summary of the method: as §1
# ELF4 = ELF4 (Homo sapiens, UniProt Q99607 1-663); settings: protein: recombinant; tags: N-terminal GST; dsDNA, one strand shown
# ELF4, sequence (Q99607 whole entry): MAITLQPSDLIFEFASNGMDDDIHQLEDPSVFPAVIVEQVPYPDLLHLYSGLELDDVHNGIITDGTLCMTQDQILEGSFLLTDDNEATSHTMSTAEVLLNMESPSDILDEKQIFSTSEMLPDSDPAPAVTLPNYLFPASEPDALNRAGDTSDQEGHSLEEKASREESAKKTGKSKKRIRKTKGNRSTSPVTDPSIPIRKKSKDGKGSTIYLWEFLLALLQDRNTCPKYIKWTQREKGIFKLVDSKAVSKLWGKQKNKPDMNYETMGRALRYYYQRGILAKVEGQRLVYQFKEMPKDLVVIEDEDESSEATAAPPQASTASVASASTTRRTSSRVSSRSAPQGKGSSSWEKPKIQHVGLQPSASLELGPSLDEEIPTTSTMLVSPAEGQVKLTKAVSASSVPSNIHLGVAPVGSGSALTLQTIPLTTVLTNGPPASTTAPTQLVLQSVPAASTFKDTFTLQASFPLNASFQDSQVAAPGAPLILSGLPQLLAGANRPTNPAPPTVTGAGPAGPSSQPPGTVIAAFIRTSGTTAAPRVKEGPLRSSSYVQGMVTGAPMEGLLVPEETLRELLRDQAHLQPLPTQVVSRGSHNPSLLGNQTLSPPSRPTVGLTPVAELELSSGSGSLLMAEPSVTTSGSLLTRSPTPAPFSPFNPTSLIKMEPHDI
# Summary of the method: as §1
# ELK4 = target: T9, ELK4 (Homo sapiens, UniProt P28324-2 1-405); settings: protein: recombinant; tags: N-terminal GST; dsDNA, one strand shown
# T9 sequence: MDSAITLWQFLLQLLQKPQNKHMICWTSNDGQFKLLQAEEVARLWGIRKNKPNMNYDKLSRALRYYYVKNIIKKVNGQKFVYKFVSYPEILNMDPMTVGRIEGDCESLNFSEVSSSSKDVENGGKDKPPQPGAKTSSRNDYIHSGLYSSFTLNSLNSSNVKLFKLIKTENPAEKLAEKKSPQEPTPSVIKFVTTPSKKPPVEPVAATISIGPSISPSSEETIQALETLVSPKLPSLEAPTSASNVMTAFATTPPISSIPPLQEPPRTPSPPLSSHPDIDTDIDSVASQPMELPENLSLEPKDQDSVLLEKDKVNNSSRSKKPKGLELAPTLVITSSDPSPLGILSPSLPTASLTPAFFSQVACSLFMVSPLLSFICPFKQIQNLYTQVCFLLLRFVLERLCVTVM
# Summary of the method: as §1
# ETV2 = target: T10, ETV2 (Homo sapiens, UniProt O00321 1-342); settings: protein: recombinant; tags: N-terminal GST; dsDNA, one strand shown
# T10 sequence: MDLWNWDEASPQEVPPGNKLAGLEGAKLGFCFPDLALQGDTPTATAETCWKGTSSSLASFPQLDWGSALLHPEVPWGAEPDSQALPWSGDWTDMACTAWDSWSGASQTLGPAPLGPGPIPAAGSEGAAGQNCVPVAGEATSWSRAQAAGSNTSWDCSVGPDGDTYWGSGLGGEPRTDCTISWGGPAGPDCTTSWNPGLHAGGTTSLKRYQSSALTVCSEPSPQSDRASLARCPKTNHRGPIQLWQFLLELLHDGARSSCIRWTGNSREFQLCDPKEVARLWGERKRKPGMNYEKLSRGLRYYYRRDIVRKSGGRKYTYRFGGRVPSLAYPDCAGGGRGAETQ
# Summary of the method: as §1
# ELF3 = target: T11, ELF3 (Homo sapiens, UniProt P78545 1-371); settings: protein: recombinant; tags: N-terminal GST; dsDNA, one strand shown
# T11 sequence: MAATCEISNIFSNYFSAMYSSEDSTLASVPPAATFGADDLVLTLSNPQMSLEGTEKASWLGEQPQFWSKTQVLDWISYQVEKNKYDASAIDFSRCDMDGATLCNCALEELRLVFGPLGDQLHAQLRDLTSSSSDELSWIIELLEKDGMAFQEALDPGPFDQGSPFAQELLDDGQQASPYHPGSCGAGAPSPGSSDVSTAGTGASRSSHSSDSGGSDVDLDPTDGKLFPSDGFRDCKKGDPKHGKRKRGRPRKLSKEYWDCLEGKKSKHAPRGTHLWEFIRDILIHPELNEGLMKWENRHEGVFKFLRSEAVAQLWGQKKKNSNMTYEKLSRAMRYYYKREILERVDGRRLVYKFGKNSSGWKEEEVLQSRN
# Summary of the method: as §1
# CRX = CRX (Homo sapiens, UniProt O43186 1-299); settings: protein: recombinant; tags: N-terminal GST; dsDNA, one strand shown
# CRX, sequence (O43186 whole entry): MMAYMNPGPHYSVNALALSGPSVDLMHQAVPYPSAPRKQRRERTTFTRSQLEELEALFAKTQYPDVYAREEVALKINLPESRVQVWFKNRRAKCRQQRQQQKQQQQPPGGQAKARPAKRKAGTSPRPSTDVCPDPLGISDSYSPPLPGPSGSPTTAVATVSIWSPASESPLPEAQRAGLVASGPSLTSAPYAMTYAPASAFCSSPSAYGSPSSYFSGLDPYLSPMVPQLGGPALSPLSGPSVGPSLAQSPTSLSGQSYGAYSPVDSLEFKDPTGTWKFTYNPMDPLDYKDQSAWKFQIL
# Summary of the method: as §1
# ETV1 = ETV1 (Homo sapiens, UniProt P50549 1-477); settings: protein: recombinant; tags: N-terminal GST; dsDNA, one strand shown
# ETV1, sequence (P50549 whole entry): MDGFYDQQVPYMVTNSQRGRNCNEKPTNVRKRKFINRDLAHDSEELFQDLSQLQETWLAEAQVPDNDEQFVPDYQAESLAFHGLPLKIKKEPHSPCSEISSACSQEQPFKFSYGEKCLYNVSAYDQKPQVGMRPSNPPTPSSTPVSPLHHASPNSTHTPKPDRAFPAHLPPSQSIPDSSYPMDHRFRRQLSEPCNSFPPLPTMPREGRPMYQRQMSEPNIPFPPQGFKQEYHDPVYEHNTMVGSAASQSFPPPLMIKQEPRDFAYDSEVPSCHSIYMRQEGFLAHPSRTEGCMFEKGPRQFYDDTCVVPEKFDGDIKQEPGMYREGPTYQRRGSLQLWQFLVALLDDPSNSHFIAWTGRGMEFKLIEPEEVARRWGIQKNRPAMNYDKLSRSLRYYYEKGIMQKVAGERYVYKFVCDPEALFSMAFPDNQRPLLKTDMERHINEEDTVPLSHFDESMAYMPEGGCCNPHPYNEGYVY
# Summary of the method: as §1
sequence,measurement,setting,value
ATTCGA,binding signal,FLI1,"1.3 fold enrichment (6-mer frequency, TF over GST control)"
same,binding signal,ELK1,"1.22 fold enrichment (6-mer frequency, TF over GST control)"
same,binding signal,GABPA,"1.37 fold enrichment (6-mer frequency, TF over GST control)"
same,binding signal,ERG,"1.33 fold enrichment (6-mer frequency, TF over GST control)"
same,binding signal,ELF1,"1.41 fold enrichment (6-mer frequency, TF over GST control)"
same,binding signal,EHF,"1.29 fold enrichment (6-mer frequency, TF over GST control)"
same,binding signal,SPI1,"1.32 fold enrichment (6-mer frequency, TF over GST control)"
same,binding signal,SPIB,"1.38 fold enrichment (6-mer frequency, TF over GST control)"
same,binding signal,ELK3,"1.25 fold enrichment (6-mer frequency, TF over GST control)"
same,binding signal,FEV,"1.27 fold enrichment (6-mer frequency, TF over GST control)"
same,binding signal,ETV5,"1.28 fold enrichment (6-mer frequency, TF over GST control)"
same,binding signal,HSF1,"2.51 fold enrichment (6-mer frequency, TF over GST control)"
same,binding signal,SPIC,"1.41 fold enrichment (6-mer frequency, TF over GST control)"
same,binding signal,ELF4,"1.38 fold enrichment (6-mer frequency, TF over GST control)"
same,binding signal,ELK4,"1.2 fold enrichment (6-mer frequency, TF over GST control)"
same,binding signal,ETV2,"1.37 fold enrichment (6-mer frequency, TF over GST control)"
same,binding signal,ELF3,"1.55 fold enrichment (6-mer frequency, TF over GST control)"
same,binding signal,CRX,"1.63 fold enrichment (6-mer frequency, TF over GST control)"
same,binding signal,ETV1,"1.3 fold enrichment (6-mer frequency, TF over GST control)"
